From the antibiotic and cytotoxicity screens of Wong et al. (2023)
In all, about 39,000 compounds went through this assay and about 3,300 (8.5%) were called active. This excerpt belongs to a sample that is enriched for actives.

Test system: HepG2
Assay: cytotoxicity call (relative viability < 0.9)
Conditions: 10 µM

SMILES	cytotoxicity call
O=C1CN(N=Cc2ccc([N+](=O)[O-])o2)C(=O)N1	active
Cc1ccc(S(=O)(=O)Nc2ccc3c(c2)CC(=O)N([C@H](C)CO)C[C@H](C)[C@@H](CN(C)C(=O)NC(C)C)O3)cc1	inactive
O=C1CN(S(=O)(=O)Cc2ccccc2)C[C@H]2[C@@H](c3ccc(C#Cc4ccc(F)cc4)cc3)[C@H](CO)N12	inactive
C[C@H](CO)N1C[C@H](C)[C@@H](CN(C)Cc2ccc(-c3ccccc3)cc2)Oc2ccc(NC(=O)C3CCCCC3)cc2C1=O	inactive
Cc1ccc(S(=O)(=O)Nc2ccc3c(c2)C(=O)N([C@@H](C)CO)C[C@@H](C)[C@H](CN(C)Cc2ccc(Oc4ccccc4)cc2)O3)cc1	inactive
CCCC#Cc1cnc2c(c1)C(=O)N([C@@H](C)CO)C[C@H](C)[C@H](CN(C)S(=O)(=O)c1cccc(OC)c1)O2	inactive
C[C@H]1CCCCO[C@H](CN(C)Cc2ccc(C(F)(F)F)cc2)[C@@H](C)CN([C@@H](C)CO)C(=O)c2cc(NC(=O)C3CCCCC3)ccc2O1	active
C[C@@H]1CN([C@H](C)CO)C(=O)c2cc(NC(=O)Nc3ccccc3)ccc2O[C@@H]1CN(C)Cc1ccc(-c2ccccc2)cc1	active
C[C@@H]1CCCCO[C@H](CN(C)Cc2ccc3c(c2)OCO3)[C@H](C)CN([C@@H](C)CO)C(=O)c2cc(NS(=O)(=O)c3ccc(Cl)cc3)ccc2O1	active
C[C@@H]1CN([C@@H](C)CO)S(=O)(=O)c2ccc(C#CC3CC3)cc2O[C@H]1CN(C)C(=O)c1cccc(F)c1	inactive
COc1ccc(S(=O)(=O)Nc2ccc3c(c2)C(=O)N([C@H](C)CO)C[C@H](C)[C@H](CN(C)C(=O)c2ccccc2)OCCCC[C@H](C)O3)cc1	inactive
COc1ccc(CNC(=O)N(C)C[C@@H]2OCc3ccccc3-c3c(n(C)c4ccccc34)C(=O)N([C@@H](C)CO)C[C@H]2C)cc1	inactive
CCS(=O)(=O)N1CCc2ccc(N)cc2C1	inactive
C[C@H]1CN([C@@H](C)CO)C(=O)Cc2cc(NC(=O)Nc3ccccc3)ccc2O[C@H]1CN(C)S(=O)(=O)c1cn(C)cn1	inactive
CO[C@H]1O[C@H](CO)[C@@H](OC(=O)Nc2cccc(F)c2)[C@H](OC(=O)Nc2ccccc2-c2ccccc2)[C@@H]1OC(=O)Nc1ccccc1-c1ccccc1	inactive
Cc1noc(C)c1NC(=O)Nc1ccc2c(c1)CC(=O)N([C@@H](C)CO)C[C@H](C)[C@@H](CN(C)C(=O)Nc1cccc3ccccc13)O2	inactive

SMILES	cytotoxicity call
COC1C=COC2(C)Oc3c(C)c(O)c4c(O)c(c(C=NN5CCN(C)CC5)c(O)c4c3C2=O)NC(=O)C(C)=CC=CC(C)C(O)C(C)C(O)C(C)C(OC(C)=O)C1C (centres undefined)	inactive
C[C@@H]1CN([C@H](C)CO)C(=O)c2cc(NC(=O)Cc3ccccc3)ccc2O[C@@H](C)CCCCO[C@@H]1CN(C)Cc1ccncc1	inactive
N[C@H]1CCC[C@@H]1Cc1ccc(F)cc1	inactive
C[C@@H]1CN([C@@H](C)CO)C(=O)CCCn2cc(nn2)CO[C@@H]1CN(C)S(=O)(=O)c1cn(C)cn1	inactive
C[C@@H]1CN([C@@H](C)CO)C(=O)c2cc(C#CCN(C)C)cnc2O[C@@H]1CN(C)S(C)(=O)=O	inactive
C[C@H]1CCCCO[C@@H](CN(C)C(=O)Nc2ccc(C(F)(F)F)cc2)[C@@H](C)CN([C@@H](C)CO)C(=O)c2cc(NC(=O)Nc3ccc(F)cc3)ccc2O1	inactive
C[C@@H]1CN([C@H](C)CO)C(=O)c2cccc(NC(=O)Nc3ccccc3)c2O[C@H]1CN(C)Cc1ccc(Cl)c(Cl)c1	inactive
COc1ccc(CN(CCN(C)C)c2ncccn2)cc1.Cl	inactive
COc1ccc(NC(=O)N2C[C@H](O)COC[C@@H]3O[C@@H](CC(=O)NCc4ccccc4OC)CC[C@H]32)cc1	inactive
CC[C@@]1(O)C[C@H](O[C@H]2C[C@H](N(C)C)[C@H](O[C@H]3C[C@H](O)[C@H](O[C@H]4CCC(=O)[C@H](C)O4)[C@H](C)O3)[C@H](C)O2)c2c(cc3c(c2O)C(=O)c2c(O)cccc2C3=O)[C@H]1C(=O)OC	active
CCCN(CCC)c1cc(N2CCCC2)c2ccccc2c1	active
C[C@@H]1CN([C@H](C)CO)C(=O)Cc2cc(NS(=O)(=O)c3ccccc3)ccc2O[C@H]1CN(C)Cc1ccc(Cl)c(Cl)c1	active
NC(=O)NS(=O)(=O)c1ccc(N)cc1	inactive
COCC(=O)N1CC[C@]2(CC1)CN(Cc1ccc3c(c1)OCO3)[C@@H](CO)c1c2c2ccc(cc2n1C)OC	inactive
CC(C)NC(=O)N(C)C[C@@H]1OCCCC[C@@H](C)Oc2ccc(NC(=O)Nc3ccccc3)cc2C(=O)N([C@@H](C)CO)C[C@@H]1C	inactive
Cc1cncc2cccc(S(=O)(=O)N[C@H]3CN[C@H](COC(=O)NCCOCCOCCN)C3)c12	inactive
